Experimental data: the supplement of paper PMC3898565
± gives the uncertainty stated by the source.

Test system: U87
Assay: cell viability relative to vehicle control; higher = less growth inhibition (less active)
Settings: 10 µM; 72 h
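Further: viable cell number estimated from Alamar Blue fluorescence read at 560/90, part of a single-dose primary screen of an FDA-approved drug library.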

Row | Compound | cell viability
1 | O=C1c2c(O)cc(O)cc2O[C@H](c2ccc(O)c(O)c2)[C@H]1O (racemic) | 85.3 ± 2.2%
2 | CCCCCNC(=N)N/N=C/c1c[nH]c2ccc(OC)cc12 | 108 ± 1.2%
3 | COC(=O)C[C@](O)(CCCC(C)(C)O)C(=O)O[C@@H]1C(OC)=C[C@]23CCCN2CCc2cc4c(cc2[C@H]13)OCO4 | 10.3 ± 0.73%
4 | CN1CCCCC1CCN1c2ccccc2Sc2ccc([S+](C)[O-])cc21 (centres undefined) [Mesoridazine] | 105 ± 2.8%
5 | COc1ccc(CN2CCN(C(c3ccc(F)cc3)c3ccc(F)cc3)CC2)c(OC)c1OC | 69.3 ± 8.6%
6 | O=C1N[C@H](C(=O)O)CS1 [4-Thiazolidinecarboxylic acid, 2-oxo-, (R)- [CAS]] | 101.1 ± 0.43%
7 | CN1CCN(C2=Nc3ccccc3Oc3ccc(Cl)cc32)CC1 [Loxapine] | 102 ± 1.6%
8 | CCC1=C[C@H]2CN(C1)Cc1c([nH]c3ccccc13)[C@@](C(=O)OC)(c1cc3c(cc1OC)N(C)[C@H]1[C@@](O)(C(=O)OC)[C@H](OC(C)=O)[C@]4(CC)C=CCN5CC[C@]31[C@@H]54)C2 [Vinorelbine Bitatrate] | 18 ± 5%
9 | O=c1[nH]cnc2c1ncn2[C@H]1CC[C@@H](CO)O1 | 105 ± 2.5%
10 | O=C(CCCN1CCC(O)(c2ccc(Cl)cc2)CC1)c1ccc(F)cc1 [Haloperidol] | 107.5 ± 0.44%
11 | O=C(O[C@H]1[C@H](Oc2ccccc2COC(=O)C2(O)C=CCCC2=O)O[C@H](CO)[C@@H](O)[C@@H]1O)c1ccccc1 (some centres undefined) | 104 ± 2.2%
12 | O=C1Nc2ccc(Cl)cc2[C@@](C#CC2CC2)(C(F)(F)F)O1 | 107 ± 1.1%
13 | CN1CCN2c3ncccc3Cc3ccccc3C2C1 (centres undefined) | 108 ± 2.1%
14 | CCCCN1CCCC1CNC(=O)c1cc(C#N)c2ccccc2c1OC (centres undefined) [Nafadotride] | 102 ± 1.5%
15 | O=C1CC2(CCCC2)CC(=O)N1CCNCC1COc2ccccc2O1 (centres undefined) | 110.4 ± 0.75%
16 | CCN1CCC[C@H]1CNC(=O)c1cc(S(N)(=O)=O)ccc1OC | 102 ± 3.2%
17 | COCC1=C(C(=O)OC(C)OC(=O)OC(C)C)N2C(=O)[C@@H](NC(=O)/C(=N\OC)c3csc(N)n3)[C@H]2SC1 (some centres undefined) | 106 ± 1.6%
18 | O=c1ncc(F)c[nH]1 [5-fluoro-2-pyrimidone] | 106.8 ± 0.67%
19 | COc1ccc(C(=O)NCc2ccc(OCCN(C)C)cc2)cc1OC | 95.8 ± 3.2%
20 | CC(C)OC(=O)CCC/C=C\C[C@@H]1[C@@H](CC[C@@H](O)CCc2ccccc2)[C@H](O)C[C@@H]1O | 106 ± 4.2%

Row | Compound | cell viability
21 | CCCCc1nc(Cl)c(CO)n1Cc1ccc(-c2ccccc2-c2nnn[nH]2)cc1 [LOSARTAN Potassium] | 107 ± 1.9%
22 | CS(=O)(=O)c1ccc(C2=C(c3ccccc3)C(=O)OC2)cc1 | 107.7 ± 0.87%
23 | CC[N+](C)(CC)CCOC(=O)C(O)(c1ccccc1)C1CCCCC1 (centres undefined) | 109 ± 1.3%
24 | Nc1nc(Cl)nc2c1ncn2[C@@H]1O[C@H](CO)[C@@H](O)[C@H]1O | 90.6 ± 3%
25 | C#C[C@]1(O)CC[C@H]2[C@@H]3CCc4cc(O)ccc4[C@H]3CC[C@@]21C | 102 ± 2.1%
26 | CCCc1nc(C(C)(C)O)c(C(=O)OCc2oc(=O)oc2C)n1Cc1ccc(-c2ccccc2-c2nnn[nH]2)cc1 | 102 ± 1.9%
27 | COc1ccc2c3c1O[C@H]1C[C@@H](O)C=C[C@@]31CCN(C)C2 [Galanthamine] | 100 ± 0.85%
28 | O=C(O[C@@H]1Cc2c(O)cc(O)cc2O[C@@H]1c1cc(O)c(O)c(O)c1)c1cc(O)c(O)c(O)c1 [Epigallocatechin gallate] | 77.8 ± 4.2%
29 | Nc1c2c(nc3ccccc13)CCCC2 | 110 ± 18%
30 | Nc1ccn([C@@H]2O[C@H](CO)[C@@H](O)[C@@H]2O)c(=O)n1 [2(1H)-Pyrimidinone, 4-amino-1-D-arabinofuranosyl- [CAS]] | 47.5 ± 2.9%
31 | CNCC[C@H](Oc1cccc2ccccc12)c1cccs1 [Duloxetine] | 104 ± 1.9%
32 | COc1ccc(C2CNC(=O)C2)cc1OC1CCCC1 (centres undefined) | 99.3 ± 1.2%
33 | Clc1cccc(Cl)c1NC1=NCCN1 | 108 ± 2.8%
34 | CC(C)(C)NC(=O)[C@@H]1C[C@@H]2CCCC[C@@H]2CN1C[C@@H](O)[C@H](Cc1ccccc1)NC(=O)[C@H](CC(N)=O)NC(=O)c1ccc2ccccc2n1 | 96.4 ± 2.6%
35 | NC(N)=NC(=O)c1nc(Cl)c(N)nc1N | 93.54 ± 0.1%
36 | O=C(O)/C=C/c1ccc(Cn2ccnc2)cc1 [ozagrel] | 104 ± 1.2%
37 | COc1cc(/C=C/c2ccc(O)cc2)cc(OC)c1 | 100.4 ± 0.43%
38 | COc1nc(C)nc(Cl)c1NC1=NCCN1 | 102 ± 1.7%
39 | Cc1ncc([N+](=O)[O-])n1CC(C)O (centres undefined) [1-(2-Methyl-5-nitro-imidazol-1-yl)-propan-2-ol] | 102.9 ± 0.98%
